Rows were chosen to be rich in hits. Some 4.2% of all compounds tested hit in one or more screens of this group.
hcDAF12 agonist = activators of H. contortus DAF-12 nuclear receptor; HEK293 hcDAF-12 lit1-tk-luc reporter, luminescence; 0% DMSO, 100% Δ7-dafachronic acid; activation, % at 6.8 µM; 1.4% of 370,000 active; AID 652067;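 active = activation above the mean of all tested compounds plus 3 SD, cut at about 5.5% in these data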;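 note: 100% = response to 3 µM Δ7-dafachronic acid high control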
ssDAF12 agonist = activators of S. stercoralis DAF-12 nuclear receptor | 1% of 370,000 active | HEK293 ssDAF-12/GRIP1 lit1-tk-luc reporter, luminescence; % of 3 µM dafachronic acid response | activation, % at 6.8 µM;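 active = activation above the mean over all tested compounds plus 3 SD, cut at about 0.9% in these data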;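 note: 0% = DMSO-only wells and 100% = 3 µM delta7-dafachronic acid wells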
SMARCA2 activ = SMARCA2 function activation, primary screen; MG213 cells, MMTV-luciferase reporter, dexamethasone, overnight; activation, % at 9.1 µM; 1% of 370,000 active; AID 652017; in the data active = activation above about 7.8%;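 note: 0% = vehicle wells and 100% = reference activator wells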
DAX1 StAR inh = blocks DAX1 repression of SF-1 activated StAR promoter. HEK293T StAR-luciferase reporter, SF-1/DAX-1 repression relief. inhibition, % at 6.8 µM. 1.1% of 370,000 active;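 active = inhibition above the mean over all tested compounds plus 3 SD, cut at about 3.6% in these data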;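 note: 0% = DAX-1 cells with DMSO and 100% = cells lacking DAX-1 with DMSO; higher inhibition means more luminescence from relief of DAX-1 repression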
hgDAF-12 ag = activates the H. glycines DAF-12 receptor ligand-binding domain | AID 687014 | activation, % at 6.8 µM | HEK293 GAL4-hgDAF12 UAS-luciferase reporter, agonist luminescence; normalized to butyrate control | 1.8% of 370,000 active;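 active = activation above a cutoff set at the mean of all screened compounds plus 3 SD, cut at about 10% in these data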;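 note: 0% = DMSO wells and 100% = sodium butyrate wells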
LXR ag = LXR-beta agonism as hcDAF-12 counter-screen; activation, % at 6.8 µM; 3,400 tested, under 10 active; HEK293 Gal4-LXR tk-luc reporter, luminescence, 24 h; normalized: DMSO 0%, positive control 100%; AID 743027; shares compounds with hcDAF12 agonist;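 active = mean percent activation of the reporter above a cutoff set as the average over tested compounds plus their standard deviation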
Target sequence (P55055 whole entry, looked up, the tested form may be a part): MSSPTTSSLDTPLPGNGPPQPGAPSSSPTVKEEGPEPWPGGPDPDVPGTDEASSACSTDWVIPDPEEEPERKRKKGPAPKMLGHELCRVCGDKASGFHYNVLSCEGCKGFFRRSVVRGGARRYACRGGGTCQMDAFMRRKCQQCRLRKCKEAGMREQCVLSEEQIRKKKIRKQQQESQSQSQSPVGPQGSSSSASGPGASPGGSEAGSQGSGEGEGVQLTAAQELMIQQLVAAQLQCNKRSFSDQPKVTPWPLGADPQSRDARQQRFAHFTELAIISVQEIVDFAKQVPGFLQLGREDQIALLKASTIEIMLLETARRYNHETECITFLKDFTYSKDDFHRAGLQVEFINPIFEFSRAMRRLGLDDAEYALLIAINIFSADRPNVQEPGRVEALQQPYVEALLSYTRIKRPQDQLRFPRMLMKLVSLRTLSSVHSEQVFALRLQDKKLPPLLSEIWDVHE
hcDAF12 ag = hcDAF-12 agonism, confirmation assay | shares compounds with hcDAF12 agonist | HEK293 hcDAF-12 lit1-tk-luc reporter, luminescence; % of Δ7-dafachronic acid response | activation, % at 6.8 µM | 61% of 3,400 active | AID 743032;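 active = mean activation across triplicate tests above the threshold derived from the earlier primary screen, cut at about 5.5% in these data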;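 note: 0% = DMSO only wells and 100% = 3 µM Δ7-dafachronic acid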
* hit, by the source's call; x = no result given.

SMILES	hcDAF12 agonist	ssDAF12 agonist	SMARCA2 activ	DAX1 StAR inh	hgDAF-12 ag	LXR ag	hcDAF12 ag
Cc1ccc(-c2nc(NCCCN(C)C)c3ccccc3n2)cc1	8.3*	0	8	3	11*	0	11*
O=C(NNc1nc2ccccc2s1)Nc1ccccc1	7.2*	0	4	1	5	1	4
Cc1noc(C(=O)Nc2cccc(Cl)c2)c1Cl	3	1	2	0	6	x	x
CCOC(=O)c1nn(-c2ccc(C)cc2)cc1C(=O)c1ccccc1	6.9*	0	4	3	13*	1	5.7*
Cc1ccc(/C=C/c2nc3ccccc3[nH]2)o1	8.3*	0	7	2	8	1	8.4*
COC(=O)C1=C(Nc2ccccc2NC(=O)c2ccccc2C(=O)O)CSC1	7.5*	1.7*	2	3	9	0	4
CCn1cc(/C=N\NC(=O)c2c[nH]c3ccccc23)c(C)n1	4	-1	5	1	8	x	x
Cc1cc(C)cc(C(=O)OCCCN(C)C2CN(Cc3cn(Cc4ccccc4Cl)nn3)S(=O)(=O)C2)c1 (stereo unspecified)	-2	-2	-1	-2	-1	x	x
CN(C)C(=O)Cn1cc(S(=O)(=O)Cc2ccccc2)c2ccccc21	6.6*	-1	-3	0	1	0	3
CCOc1cccc2cc(-c3csc(NC(=O)CCC(=O)N4CCC(C)CC4)n3)c(=O)oc12	-2	-1	6	0	2	x	x
Cc1ccccc1-c1nc(-c2ccc(Br)o2)no1	17*	2.3*	6	1	10	1	12*
Cc1ccn2cc(CSc3ccccc3)nc2c1	6.6*	0	7	2	12*	1	5
Cc1ccc2c(c1)CCCN2C(=O)c1cccs1	7.4*	1	4	1	0	0	3
O=c1[nH][nH]c2c1C(c1cccc(C(F)(F)F)c1)OC(CCc1ccccc1)C2 (stereo unspecified)	-1	-1	-1	-1	-2	x	x
CCOC(=O)C1C(c2cccnc2)NC(=O)NC1(O)C(F)(F)F (stereo unspecified)	0	0	-2	0	0	x	x
CSCCC(NC(=O)c1ccc(Cl)cc1)C(=O)OCC(=O)Nc1cc(Cl)ccc1C#N (stereo unspecified)	7.5*	0	4	0	1	0	3
O=C(N/N=C/c1c(Cl)[nH]c2ccccc12)c1ccc2c(c1)OCCO2	9.1*	1.3*	1	0	8	0	9.1*
O=C(CNC(=O)C1CCCCC1)OC(C(=O)c1ccccc1)c1ccccc1 (stereo unspecified)	1	-1	0	0	0	x	x
COc1ccc(-c2nc3ccccc3c(=O)[nH]2)cc1	7.4*	0	4	3	13*	1	8.4*
COC(=O)C[C@@H]1CC[C@H](NS(=O)(=O)c2cccc(F)c2)[C@@H](CO)O1	0	-1	-2	0	-2	x	x
CC(=O)Nc1ccc(C(=O)N/N=C/c2cc(Br)cc(Br)c2O)cc1	-3	-1	-3	0	2	x	x
c1ccc2sc(N3CCOCC3)nc2c1	1	-1	1	1	4	x	x
COCCCNC(=O)c1ccc(Cn2c(=O)c3ccccc3n(Cc3ccc(Br)cc3)c2=O)cc1	0	-1	0	-1	3	x	x
COC(=O)[C@]12C[C@H](CC(=O)N3CCCCC3)C(=O)N(Cc3ccco3)C1=C[C@H](C(C)(C)C)O[C@@H]2C	-2	-2	2	0	-4	x	x
COc1ccc(NS(=O)(=O)NC(=O)c2c(C)n(C)c3ccccc23)cc1	7.3*	0	1	0	6	0	1
SMILES	hcDAF12 agonist	ssDAF12 agonist	SMARCA2 activ	DAX1 StAR inh	hgDAF-12 ag	LXR ag	hcDAF12 ag
Cc1ccc(-n2nc3cc(C)c(N)cc3n2)cc1	15*	2.5*	2	3.9*	11*	2	16*
COc1ccc(OCc2cc(C(=O)N3CCCC(O)C3)no2)c2ccccc12 (stereo unspecified)	7.0*	1.2*	2	3	11*	1	9.2*
COc1ccc(/C=[N+](\[O-])C2N(c3ccccc3)C(=S)SC2(C)C)cc1OC (stereo unspecified)	9.3*	-1	-2	0	3	0	0
C#CCN(C[C@@H]1[C@@H](OC(=O)NCc2ccco2)[C@@H](OC(=O)NCc2ccco2)CN(C(=O)OC(C)C)N1C(=O)OC(C)C)S(=O)(=O)c1ccc(C)cc1	0	-1	-1	-2	-2	x	x
Cc1cc2nc(-c3cccc(Cl)c3)c(CC3CCCCC3)n2c(C)c1Br	3	0	-4	2	3	x	x
Cc1cc(O)c(C(=O)/C=C/c2ccccc2O)c(=O)o1	6.8*	1	3	0	5	0	3
COc1cc(/C=N/Nc2ccc(C(=O)O)cc2)ccc1O	6.8*	0	1	3	6	1	6.4*
c1ccc(-c2nc3c4ccccc4ccn3c2CN2CCOCC2)cc1	8.3*	1	1	1	10	0	6.7*
O=C(Nc1nccs1)c1ccc(-c2ccc(Cl)cc2Cl)o1	1	-1	0	0	4	x	x
CC(=O)Nc1nc(-c2ccc(Cl)cc2)nc(C)c1C(C)=O	6.6*	4.1*	3	0	3	0	4
COC(=O)C1CCN(c2nc3ccccc3nc2C(C#N)C(=O)NCCc2ccccc2)CC1 (stereo unspecified)	8.2*	0	0	0	-1	0	4
Cc1cccc(NC(=O)c2ccc3c(Cl)c4c(nc3c2)CCCC4)n1	-1	-1	3	2	4	x	x
CCCCC(=O)/C=C/n1c(=S)oc2ccccc21	6.6*	1	3	1	8	0	4
COC(=O)[C@]12C[C@H](CC(=O)NCc3ccc(OC)c(OC)c3)C(=O)N(Cc3ccco3)C1=C[C@H](C1CCCC1)O[C@@H]2C	0	-1	-2	0	-4	x	x
Cc1onc(C(=O)N2CCOCC2)c1[N+](=O)[O-]	7.2*	-1	-6	-1	-5	0	1
COc1ccc(Cl)cc1C(=O)Nc1ccc2c(c1)OCCO2	8.6*	3.0*	3	2	10	1	12*
O=C(c1cc(-c2ccccc2)nc2ccccc12)N1CCCC1	-1	0	-1	0	0	x	x
COc1cc(OC)cc(C(C)c2ccc(C)cc2)c1 (stereo unspecified)	-1	-1	x	x	4	x	x
Cc1nc2ccc(N=NC3=C(O)CC(C)(C)CC3=O)cc2s1	8.0*	1.6*	1	1	12*	2	7.5*
COc1ccc(NC(=O)c2c(Cl)n(C)c3ccccc23)cc1	8.2*	1.0*	3	-1	7	0	6.9*
Brc1cccc(Cn2ccc3ccc(-c4ccc5ccn(Cc6cccc(Br)c6)c5c4)cc32)c1	1	-1	-2	1	3	x	x
